Source: PMC5540273 (PLoS ONE, 2017)

How the values were obtained:
Details in all cases: concentration: 1 μM, replicates: in singlicate; n = 1
SGK3 = system: SGK3
SGK = system: SGK
SIK2 = system: SIK2
SIK = system: SIK
SLK = system: SLK
SNARK = system: T1, SNARK
T1 construct: gene NUAK2

SNRK = system: SNRK
SRC = system: SRC
SRMS = system: SRMS
SRPK1 = system: SRPK1
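Note: KINOMEscan kinase panel screen.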

Structure (SMILES) | %Inh (SGK3) [%] | %Inh (SGK) [%] | %Inh (SIK2) [%] | %Inh (SIK) [%] | %Inh (SLK) [%] | %Inh (SNARK) [%] | %Inh (SNRK) [%] | %Inh (SRC) [%] | %Inh (SRMS) [%] | %Inh (SRPK1) [%]
Fc1ccc(-c2nn3cccc(F)c3c2-c2ccncc2)cc1 [GW475620] | 0 | 0 | 12 | 3 | 16 | 0 | 0 | 1 | 0 | 3
CS(=O)(=O)Cc1ccc(Nc2nccc(-c3c(-c4cccc(NC(=O)C5CCCCC5)c4)nn4ncccc34)n2)cc1 [GSK350559] | 0 | 46 | 0 | 0 | 53 | 7 | 16 | 30 | 3 | 29
O=c1cc(N2CCOCC2)nc2n(Cc3ccccc3F)ccn12 [GSK2297428] | 4 | 0 | 0 | 0 | 28 | 0 | 0 | 0 | 0 | 0
Cc1ccc(NC(=O)Nc2ccc(Cl)c(C(F)(F)F)c2)cc1-c1ccc(C(=O)Nc2ccncc2)cc1 [GSK1398470] | 4 | 0 | 26 | 41 | 21 | 4 | 56 | 21 | 0 | 30
COc1cccc(C2=C(Nc3cc(Cl)c(O)c(Cl)c3)C(=O)NC2=O)c1 [SB-390767] | 0 | 0 | 0 | 0 | 13 | 0 | 0 | 0 | 0 | 11
Cc1cnc(N)c(/C=C/c2cncc(C(=O)NCCc3ccc(Cl)cc3Cl)c2)c1.Cl [GSK190937] | 0 | 0 | 0 | 0 | 0 | 0 | 0 | 0 | 24 | 24
CC[C@@H]1CO[C@H](C(=O)Nc2ccccc2)CN1c1cc(-c2ccc3c(N)n[nH]c3c2)nc(NC)n1 [GSK2376236] | 9 | 19 | 0 | 0 | 16 | 26 | 5 | 0 | 0 | 32
CS(=O)(=O)CCNCc1nc(-c2ccc3ncnc(Nc4ccc5c(cnn5Cc5ccccc5)c4)c3c2)cs1.Cl.Cl [GW569716] | 0 | 3 | 0 | 0 | 0 | 0 | 0 | 0 | 0 | 14
Fc1ccc(-c2nc[nH]c2-c2ccncc2)cc1 [SB-217360] | 7 | 0 | 0 | 0 | 32 | 0 | 0 | 0 | 34 | 0
COc1ccc(Nc2nccc(N3CCC(NC(=O)C(C)c4ccc(Cl)cc4)C3)n2)cc1 (stereo not shown) [GSK1379735] | 0 | 10 | 13 | 0 | 33 | 0 | 48 | 0 | 2 | 39
CCCCc1nn2ncccc2c1-c1ccnc(NC2CC2)n1 [GW684374] | 2 | 0 | 0 | 0 | 0 | 9 | 0 | 0 | 0 | 12
Nc1ncnc2occ(-c3ccc4c(c3)CCN4C(=O)Cc3cc(F)ccc3F)c12 [GSK2645446] | 1 | 0 | 0 | 0 | 5 | 7 | 0 | 0 | 0 | 16
Cn1cnc2c(N)ncnc21 [SKF-97623] | 0 | 0 | 27 | 0 | 0 | 0 | 0 | 0 | 0 | 0
CNc1nc(-c2ccc3c(N)n[nH]c3c2)cc(N2C[C@@H](C(=O)NC3CCCCC3)OC[C@H]2C)n1 [GSK2375584] | 20 | 0 | 0 | 0 | 24 | 30 | 2 | 0 | 0 | 4
Cc1c(Cn2c3ccccc3n3c(=O)cc(N4CCOCC4)nc23)cccc1C(F)(F)F [GSK2306394] | 0 | 15 | 0 | 0 | 5 | 0 | 0 | 1 | 0 | 41
COc1nccc(-c2c(-c3ccc(F)cc3)ncn2CCCN2CCOCC2)n1 [SB-282852] | 0 | 13 | 0 | 0 | 30 | 0 | 0 | 0 | 0 | 0
CNc1nc(-c2ccc3c(N)n[nH]c3c2)cc(N2C[C@@H](C(=O)Nc3ccccc3)CC[C@H]2C)n1 [GSK2298859] | 1 | 0 | 0 | 4 | 19 | 8 | 0 | 2 | 0 | 33

Structure (SMILES) | %Inh (SGK3) [%] | %Inh (SGK) [%] | %Inh (SIK2) [%] | %Inh (SIK) [%] | %Inh (SLK) [%] | %Inh (SNARK) [%] | %Inh (SNRK) [%] | %Inh (SRC) [%] | %Inh (SRMS) [%] | %Inh (SRPK1) [%]
COc1cccc(NC(=O)Nc2ccc(C)c(-c3ccc(C(=O)Nc4ccncc4)cc3)c2)c1 [GSK1398474] | 11 | 0 | 0 | 10 | 7 | 13 | 3 | 31 | 0 | 31
CC(C)c1ccc(O)cc1Nc1ccnc2ccc(C(F)(F)F)cc12 [GW482059] | 4 | 7 | 0 | 0 | 9 | 3 | 0 | 14 | 0 | 35
O=C(Nc1n[nH]c2nc(-c3ccco3)c(Br)cc12)C1CCN(Cc2ccccc2)C1.O=C(O)[C@H](O)[C@@H](O)C(=O)O (stereo not shown) [SB-742034] | 24 | 18 | 9 | 52 | 8 | 11 | 0 | 0 | 17 | 28
COc1ccc(CSc2nnc(-c3ccc4c(c3)CCO4)o2)cc1 | 0 | 0 | 0 | 0 | 0 | 0 | 0 | 0 | 0 | 0
Cn1cncc1-c1cc2c(Nc3ccc(OCc4ccccc4)cc3)ncnc2cn1 [GW281179] | 0 | 4 | 0 | 0 | 19 | 0 | 0 | 0 | 0 | 18
CC(=O)c1c(C)c2cnc(Nc3ccn(C)n3)nc2n(C2CCCC2)c1=O | 26 | 0 | 0 | 0 | 34 | 6 | 0 | 0 | 0 | 0
CNC(=O)c1ccc(C)c(-n2c(C)cc(OCc3ccc(F)cc3F)c(Br)c2=O)c1 | 0 | 0 | 0 | 0 | 0 | 0 | 0 | 0 | 0 | 14
CC(=O)c1c(C)c2cnc(Nc3ccc(N4CCNCC4)cn3)nc2n(C2CCCC2)c1=O | 5 | 0 | 10 | 0 | 0 | 0 | 8 | 0 | 0 | 32
CNCc1ccc2nc(NC(=O)c3ccc(C(C)(C)C)cc3)cn2c1 | 31 | 2 | 4 | 3 | 0 | 34 | 20 | 3 | 0 | 33
c1ccc(-c2ccnc3[nH]ccc23)cc1 [SB-693578] | 10 | 18 | 25 | 0 | 6 | 48 | 0 | 0 | 0 | 0
Cc1ccc(NC(=O)Nc2ccccc2)cc1-c1ccc(C(=O)Nc2ccncc2)cc1 [GSK1398471] | 10 | 0 | 0 | 6 | 13 | 4 | 0 | 20 | 0 | 33
CC(C)c1cc(-c2ccc3c(N)n[nH]c3c2)nc(N)n1 [GSK2250882] | 4 | 0 | 0 | 0 | 14 | 0 | 0 | 0 | 8 | 60
Cc1ccc(-c2nc(Nc3ccncc3)c3ccccc3n2)s1 [GSK189015] | 47 | 5 | 16 | 0 | 9 | 74 | 3 | 13 | 3 | 38
CCc1ccc(-c2ccc3c(c2)-c2n[nH]cc2S(=O)(=O)N3C)cc1 | 0 | 0 | 13 | 29 | 0 | 0 | 1 | 0 | 1 | 0
COC(=O)c1cccc(NC(=O)NC2CCN(c3ccnc(Nc4ccc(F)cc4)n3)C2)c1 (stereo not shown) [GSK1379725] | 0 | 0 | 0 | 2 | 0 | 0 | 0 | 0 | 0 | 23
COc1cccc(CNC(=O)NC2CCN(c3ccnc(Nc4ccc(F)cc4)n3)C2)c1 (stereo not shown) [GSK1379723] | 0 | 0 | 14 | 0 | 15 | 0 | 0 | 0 | 0 | 33
Cc1ccc(NC(=O)Nc2ccc(Cl)cc2)cc1-c1ccc(C(=O)Nc2ccncc2)cc1 [GSK1398472] | 13 | 0 | 11 | 20 | 12 | 0 | 0 | 8 | 0 | 0
